From PubChem
The list is not random: actives were taken first. Their share in the collection is about 21%.
Shiga toxin inh: inhibitors of Shiga toxin in Vero cells; Vero cells, Shiga toxin protein synthesis inhibition reporter; inhibition, % at 38.7 µM; hit rate 9.2% among 290,000; AID 2315; in the data active means inhibition mostly above about 28%, no sharp cut-off; inactive means mostly below about 43%; further: 0% is about no effect
Pf growth 96h: P. falciparum growth inhibition at 96 hour, primary screen for plastid delayed-death inhibitors; P. falciparum luciferase reporter growth, 96 h; Potency, µM (top dose mostly 28.7 µM), without a hit: top-dose activity change, negative = inhibition, usual class: inhibitors; hit rate 6.9% among 320,000; AID 504834; active means well fitted inhibition curve with a large enough effect; inconclusive means small, poorly fitted or top-dose-only effect, or another doubt; inactive means no such curve, though single readings can be large or run the other way; further: potency means the concentration at half of the fitted maximal effect; on the % scale 0 is the no-effect control and ±100 the full control effect
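P. falciparum expressing integrated firefly luciferase grown in erythrocytes (2% hematocrit, 0.05% parasitemia final) with compounds for 96 hours at 37 C, 5% CO2. Growth inhibition read as loss of luminescence after adding luciferase detection reagent.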
CHX counter: affects cycloheximide protein synthesis inhibition readout, counter-screen | hit rate 12% among 300,000 | AID 2314 | cell reporter, cycloheximide protein synthesis inhibition counterscreen | max response, %; in the data active means max response mostly above about 13%, no sharp cut-off; inactive means mostly below about 14%; further: read at 38.3 µM for the half of the compounds with a filed dose; 0% is about no effect
Pf growth 48h: P. falciparum growth inhibition at 48 hours (one generation) | P. falciparum luciferase growth in erythrocytes, 48 h | Potency, µM (highest dose often 28.7 µM), for inactives: top-dose activity change, negative = inhibition, most hits filed as inhibitors | hit rate 5.9% among 310,000 | AID 504832; active means well fitted inhibition curve with a large enough effect; inconclusive means small, poorly fitted or top-dose-only effect, or another doubt; inactive means no such curve, though single readings can be large or run the other way; further: potency means the concentration at half of the fitted maximal effect; on the % scale 0 is the no-effect control and ±100 the full control effect
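In quantitative HTS format, infected erythrocytes bearing luciferase-reporter parasites were treated for a single generation at 37 C. Luminescence after adding detection reagent served as the growth measure.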
SARS PLP yeast: blocks SARS-CoV papain-like protease in a yeast assay | S. cerevisiae expressing SARS-CoV PLpro, growth rescue | Potency, µM (titrated, usually from 32.9 µM), without a hit: at the top dose activity, positive = growth rescue, most hits filed as activators | hit rate 0.19% among 330,000 | AID 485353; further: potency means the concentration at half of the fitted maximal effect; 0% is about no effect; nearly all actives have a fitted effect of over 55% in size
NS1 inh: influenza NS1 inhibition | Potency, µM (highest dose often 46.1 µM), inactives show at the highest dose activity, positive = more growth | hit rate 0.4% among 270,000 | AID 2326; further: potency means the concentration at half of the fitted maximal effect; actives are rising curves; nearly all actives have a fitted effect of over 50% in size
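OD600 was taken as the measure of yeast growth restored by compound in an NS1-expressing S. cerevisiae strain. Cells had been washed out of glucose medium and diluted 1:100 into galactose -URA medium, pH 6.0.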
* marks the source's active call; other numbers are inactive results; ? = inconclusive; / = not tested or not shown; + = active, no number. Unless noted, the call rests on the fitted dose curve.

SMILES | Shiga toxin inh | Pf growth 96h | CHX counter | Pf growth 48h | SARS PLP yeast | NS1 inh
Cc1ccccc1/C=N/NC(=O)c1sccc1C | 66* | 294% | 38* | 306% | 9% | -3%
CC(=O)Nc1ccc(N/C=C/C(=O)c2ccc(Cl)cc2)cc1 | 27 | 39% | 12 | 36% | 7% | 23%
COc1cc(/C=N/N=C2/NC(=O)C(CC(=O)O)S2)ccc1OCc1ccc(Cl)cc1 (configuration not stated) | 38 | ? | 20* | 41% | 28% | 7%
O=C(CCc1nnc(-c2ccccc2)o1)NCc1cc(F)ccc1F | 29 | ? | 17* | -10% | 1% | 1%
COc1ccc(-n2nc(C(=O)NCC(=O)N3CCC(C)CC3)c3ccccc3c2=O)c(OC)c1 | 40 | 22% | 16* | ? | 2% | 6%
CCOC(=O)Cn1c(=O)c2c(nc3n2CC(C)CN3Cc2ccccc2)n(C)c1=O (configuration not stated) | -6 | ? | -4 | -20% | 6% | -6%
O=C(Nc1cccc(C(F)(F)F)c1)C1CCN(S(=O)(=O)c2cccnc2)CC1 | -10 | ? | -1 | -14% | 27% | 8%
Nc1ccccc1SCC(=O)Nc1ccc2c(c1)OCCO2 | 87* | 25% | 37* | 112% | -4% | 2%
Cc1ccc(C)c(NC(=O)c2ccccc2O)c1 | 54 | ? | 22* | ? | -29% | -210%
COc1ccc(CNC(=O)C2COc3ccccc3O2)cc1 (configuration not stated) | 39* | 0% | 29* | 74% | -10% | 5%
CC(C)CN1CCN(Cc2cccc3cccnc23)CC1CCO (configuration not stated) | 1 | 78% | 4 | 23% | -2% | 2%
C/C(=N/OC(=O)c1ccccc1)c1oc(C)nc1C | 64* | 0% | 51* | -6% | -1% | -10%
O=C(NCC1OCCCN1S(=O)(=O)c1cc(F)ccc1F)C(=O)NC1CCCC1 (configuration not stated) | -9 | 0% | -2 | -25% | 1% | 18%
O=C(CN1C(=O)NC2(CCOc3ccccc32)C1=O)c1ccc[nH]1 (configuration not stated) | / | 17% | / | 1% | -9% | /
[O-]/[N+](=C\c1ccco1)c1ccc(Cl)cc1 | 82* | ? | 61* | ? | -13% | -7%
CCOC(=O)Cn1c(-c2ccccc2)nc2ccccc2c1=O | -16 | -5% | -2 | ? | -25% | -56%
COc1ccc2c(c1)Cc1sc(NC(=O)c3ccco3)nc1-2 | 62* | ? | 74* | 110% | -9% | -2%
COc1ccc(/C=C2\CCn3c2nc2cc(C(=O)O)ccc2c3=O)cc1OC | -4 | -17% | -3 | 89% | -2% | 2%
Cc1noc(C)c1S(=O)(=O)N1CCC(C(=O)N2CCN(c3ccccc3Cl)CC2)CC1 | -8 | ? | 2 | ? | -1% | ?
CC/C(C)=N/NC(=S)NCc1ccco1 | -4 | -5% | -2 | -18% | -2% | -6%
CCCCCN=Cc1c(C)[nH]n(-c2nc3ccccc3s2)c1=O | 9 | 1% | 16* | -42% | -22% | -82%
COc1ccc(-c2nnc(Nc3ccc(S(=O)(=O)Nc4nccs4)cc3)c3ccccc23)cc1 | -4 | -10% | -6 | -8% | 2% | /
COCCNC(=S)N/N=C(\C)c1cc2ccccc2o1 | 25* | ? | 9 | 25% | ? | -7%
O=C(CSc1nc2ccccc2n1Cc1ccccc1)N/N=C/c1ccccc1C(=O)O | 23 | -13% | -1 | ? | 0% | 9%
COc1cc(OC)c(NC(=O)CN(C)S(=O)(=O)c2ccc3[nH]c(=O)oc3c2)cc1Cl | 18 | ? | -9 | 11% | -4% | 8%
SMILES | Shiga toxin inh | Pf growth 96h | CHX counter | Pf growth 48h | SARS PLP yeast | NS1 inh
CCN(Cc1nc(-c2ccc(C)cc2)no1)C(=O)c1ccco1 | 17 | -1% | 6 | 10% | -5% | 12%
CCn1cc(C(=O)NCc2ccc3c(c2)OCO3)c(=O)c2cc(F)c(N3CCN(C(=O)c4ccco4)CC3)cc21 | -10 | / | -4 | 8.3µM* | 28% | -3%
O=C(COc1cccc(Cl)c1)Nc1cc(S(=O)(=O)N2CCOCC2)ccc1N1CCOCC1 | 1 | ? | -3 | 0% | 3% | 5%
CC(C)c1ccccc1NC(=O)C1CCCN(C(=O)c2ccc(Cl)cc2)C1 (configuration not stated) | / | 0% | / | ? | 0% | /
CC(=O)c1cccc(N(C(=O)CNC(=O)c2ccco2)C(C(=O)NCC2CCCO2)c2ccccc2)c1 (configuration not stated) | 7 | 25% | -1 | -6% | -3% | -8%
Clc1ccc(-c2cn3cccnc3n2)cc1 | 22 | 109% | 19* | / | 1% | -7%
CC(C)CN1CC(=O)N2C(c3ccccc3)c3[nH]c4ccccc4c3C[C@H]2C1=O (some centres not stated) | 3 | ? | -2 | 12µM* | -1% | 12%
CCN(CC)c1ccc(N=Cc2c(C)[nH]c3ccccc23)cc1 | -2 | 4.7µM* | -1 | 1.9µM* | -1% | -7%
O=C(O)c1c(-n2cccc2)sc2c1CCCC2 | 13 | -9% | -5 | 24% | 0% | -1%
COc1ccc(N2CCN(C(=O)C(OC(C)=O)c3ccccc3)CC2)cc1 (configuration not stated) | -14 | -2% | -2 | 12% | 2% | 7%
CCc1cccc(Nc2c3c(nc4ncnn24)CCC3)c1 | -10 | 4% | 5 | ? | -2% | -7%
COc1ccc(-c2nc(C#N)c(NCc3ccccc3Cl)o2)cc1OC | 26 | 0.59µM* | 16 | ? | 10% | -2%
O=C(Nc1cccnc1)c1ccccc1-c1ccccc1 | -12 | 399% | -1 | -6% | 0% | 8%
COc1cccc(NC(=O)c2cnc[nH]2)c1 | 41* | 0% | 33* | 64% | 0% | -2%
Clc1cccc2sc(N3CCCCC3)nc12 | 82* | / | 32* | 77% | -5% | -7%
CC(=O)c1c(C)[nH]c(C(=O)OCC(=O)N2CCN(S(=O)(=O)c3ccc(C)cc3)CC2)c1C | / | 13µM* | / | ? | -1% | /
O=C(COc1ccc(Br)cc1Cl)NC1CCCCC1 | + | 218% | 36* | 191% | 1% | 0%
